# Shown are actives, neighbours in structure and some others; about 4.1% of the full set was active somewhere.
# hgDAF-12 ag: agonists of H. glycines DAF-12 nuclear receptor. actives 1.8% (n = 370,000). activation, % at 6.8 µM. HEK293 GAL4-hgDAF12 UAS-luciferase reporter, agonist luminescence; normalized to butyrate control. AID 687014;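 active = activation above a cutoff set at the mean of all screened compounds plus 3 SD, cut at about 10% in these data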;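 note: 0% = DMSO wells and 100% = sodium butyrate wells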
# ssDAF12 agonist: activates DAF-12 receptor from parasite S. stercoralis; activation, % at 6.8 µM; HEK293 ssDAF-12/GRIP1 lit1-tk-luc reporter, luminescence; % of 3 µM dafachronic acid response; actives 1% (n = 370,000);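 active = activation above the mean over all tested compounds plus 3 SD, cut at about 0.9% in these data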;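 note: 0% = DMSO-only wells and 100% = 3 µM delta7-dafachronic acid wells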
# DAX1 inh-1: inhibitors of human orphan nuclear receptor DAX1 (NR0B1); HEK293 Gal4-DAX1 luciferase reporter, luminescence; inhibition, % at 6.75 µM; actives 0.99% (n = 340,000); AID 504766;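 active = inhibition above the mean over all tested compounds plus 3 SD, cut at about 4.2% in these data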;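 note: 0% = DAX1-transfected cells with DMSO and 100% = empty-vector control cells with DMSO; inhibition shows as a rise in luminescence from relieved DAX1 repression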
# Target sequence (P51843 207-470 limits assumed): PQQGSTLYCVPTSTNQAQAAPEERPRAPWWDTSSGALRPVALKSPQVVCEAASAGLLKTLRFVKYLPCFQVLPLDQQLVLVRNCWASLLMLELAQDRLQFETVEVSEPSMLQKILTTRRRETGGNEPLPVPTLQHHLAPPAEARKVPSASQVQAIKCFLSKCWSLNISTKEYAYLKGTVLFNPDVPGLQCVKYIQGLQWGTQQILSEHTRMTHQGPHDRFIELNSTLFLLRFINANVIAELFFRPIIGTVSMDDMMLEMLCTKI
# DAX1 inh-2: blocks DAX1 repression of SF-1 activated StAR promoter; HEK293T StAR-luciferase reporter, SF-1/DAX-1 repression relief; inhibition, % at 6.8 µM; actives 1.1% (n = 370,000);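 active = inhibition above the mean over all tested compounds plus 3 SD, cut at about 3.6% in these data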;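 note: 0% = DAX-1 cells with DMSO and 100% = cells lacking DAX-1 with DMSO; higher inhibition means more luminescence from relief of DAX-1 repression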
# hcDAF12 agonist: activators of H. contortus DAF-12 nuclear receptor | HEK293 hcDAF-12 lit1-tk-luc reporter, luminescence; 0% DMSO, 100% Δ7-dafachronic acid | activation, % at 6.8 µM | actives 1.4% (n = 370,000) | AID 652067;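 active = activation above the mean of all tested compounds plus 3 SD, cut at about 5.5% in these data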;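 note: 100% = response to 3 µM Δ7-dafachronic acid high control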
# * hit, by the source's call; . = not tested or not shown.
SMILES,hgDAF-12 ag,ssDAF12 agonist,DAX1 inh-1,DAX1 inh-2,hcDAF12 agonist
COC(=O)/C(C#N)=C1/C=Cc2ccccc2N1,10,-1,3,1,5.9*
COCCCNC(=O)CC1C[C@H](C(=O)N2CCOCC2)[C@@]2(C)c3[nH]c4ccc(OC)cc4c3CCN2C1=O (some centres undefined),3,-1,-1,4.1*,2
Cc1ccn2cc(-c3cccc(NC(=O)C(C)C)c3)nc2c1,7,-1,0,1,3
OC[C@@H]1CC[C@@H]2O[C@H](CCc3ccc(-c4ccc(F)cc4)cc3)[C@@H](n3cc(C4CC4)nn3)C[C@@H]2O1,-2,-2,.,-1,-1
O=C(Nc1nccs1)c1cc2c(s1)-c1ccccc1OC2,10*,0,2,3,5
COc1cc(OC)cc(C(=O)NNC(=O)CN2C(=O)NC(C)(c3ccc(C)cc3)C2=O)c1 (centres undefined),1,-1,4.4*,0,-1
O=S(=O)(c1ccc(F)cc1)N1CCN(c2ccccn2)CC1,1,1.6*,0,0,3
Cc1cc(N2CCN(C(=O)OC(C)(C)C)C[C@@H]2C)ccc1N1CCN(Cc2ccccc2)[C@@H](C)C1,5,-1,.,-1,-1
Cc1cc(Oc2cccc3c2S(=O)(=O)N([C@H](C)c2ccccc2)C[C@@H](COCc2ccccc2)O3)cc(C)c1C,2,-1,.,1,0
Nc1nc(-c2cccc(F)c2)cs1,5,0.9*,5.2*,1,3
O=C(Oc1cc2oc(=O)c3c(c2cc1Cl)CCCC3)c1ccco1,3,-1,4.7*,0,0
Cc1onc(-c2ccc(Cl)cc2)c1-c1ccn(S(=O)(=O)c2cccc(Cl)c2)n1,3,-2,.,-2,0
CC(=O)Oc1cccc(NC(=O)c2cccc(C(=O)Nc3cccc(OC(C)=O)c3)c2)c1,0,-1,0,-1,-1
O=C(Nc1ccc(F)cc1)OCc1cn(Cc2ccc(F)cc2)nn1,1,-1,.,-1,-2
COCCNC(=O)c1c(N)[nH]c(C(=O)c2ccc(Br)cc2)c1-c1c(OC)ccc2ccccc12,2,-1,.,.,-2
CC(=O)c1ccc(-n2c(-c3cc(-c4ccco4)[nH]n3)n[nH]c2=S)cc1,-2,-1,5.6*,0,-1
O=C(CSc1ncnc2c1cnn2-c1ccccc1)Nc1ccccc1,1,-1,-1,1,1
Cc1ccc(Nc2nc(CSc3nnnn3C)cs2)cc1,11*,1,1,2,2
Cc1ccc2nc(-c3ccc(NS(=O)(=O)c4ccc(F)c(F)c4)cc3)sc2c1,17*,1,2,5.8*,6.4*
Cc1ccnc(SCc2cc(=O)c(OC(=O)c3ccc(C#N)cc3)co2)n1,0,-2,.,.,0
CCC(C)CCN1C(Nc2ccccc2)=NC[C@@H]1CC(C)C (some centres undefined),2,-1,4.8*,0,-1
CC(C)(C)SCCNC(=O)/C=C/c1ccc(F)cc1,8,1.4*,2,1,2
O=C(O)CCCCn1c(SCc2ccccc2Cl)nc2ccsc2c1=O,0,-1,4.7*,0,-1
COc1ccc(OC)c(NC(=O)c2[nH]c(C)c(C(C)=O)c2C)c1,2,-1,1,1,5.8*
O=C1CN(c2ccc(F)cc2)C(=S)N1c1ccccc1,5,0,-1,0,2
SMILES,hgDAF-12 ag,ssDAF12 agonist,DAX1 inh-1,DAX1 inh-2,hcDAF12 agonist
O=C(COCc1ccccc1)N1CCC(Oc2cccnc2)CC1,5,0,.,3,1
c1ccc(C[n+]2csc3ccccc32)cc1,3,1.1*,1,1,2
Cc1cc(NC(=O)CSCC(=O)Nc2cc(C(F)(F)F)ccc2N2CCCCC2)no1,5,0,0,2,6.0*
Cc1c(N)ccc(-n2nc3ccccc3n2)c1C,4,-1,.,0,0
O=C(NCCN1CCCCC1)Nc1ccc([N+](=O)[O-])cc1,0,-1,8.7*,-1,0
CC(=O)N=C(N)Sc1nc2ccccc2[nH]1,11*,0,1,3,5.9*
O=C(N[C@H](C(=O)N1CCC[C@H]1C(=O)NCc1ccccc1)C1CCCCC1)c1ccccc1,4,-1,.,0,1
COc1ccc(-c2nc(-c3ccc(Br)o3)no2)cc1OC,5,-1,1,1,4
CCN(CCNC(=O)[C@H]1C=C(OC)C(=O)C[C@H](c2ccccc2)[C@H]1C)C(C)=O,-3,-1,.,0,-2
CCOc1ccc(-n2c(SCC(=O)Nc3ccc(S(=O)(=O)Nc4nccs4)cc3)nnc2-c2ccncc2)cc1,-2,-1,.,0,1
O=C(Nc1cccc([N+](=O)[O-])c1)c1ccncc1,-2,-1,0,0,-2
CCOC(=O)N1CCN(C(=O)COc2cc(=O)n(C)c3ccccc23)CC1,0,-2,0,0,-1
CCc1c(C(=O)Nc2cc(C)ccc2OC)[nH]c(C)c1C(C)=O,1,0,0,-1,5.6*
COc1ccc(CNC(=O)[C@H](Cc2ccccc2)NC(=O)C2CCN(C(=O)[C@H](C)N)CC2)cc1,3,-1,5.0*,0,2
COc1ccc2[nH]c(-c3ccccc3)cc2c1,9,0,4.2*,2,6.1*
COc1cc(NC(=O)NC2CCCCN(Cc3cccc(Cl)c3)C2=O)cc(OC)c1 (centres undefined),5,-1,.,-1,-1
O=C1c2ccccc2NC(c2ccccn2)N1c1ccc(Cl)cc1 (centres undefined),8,-1,2,0,6.2*
CCC[C@H]1[C@@H](NC(=S)Nc2ccccc2Cl)CC[C@@]23CCCN2C(=O)CCC[C@@H]13,-1,-1,.,.,-2
O=C(NC1CC1)C1=C[C@@H](c2c[nH]c3ccccc23)C[C@@H](OCc2ccc(CO)cc2)O1,11*,-1,1,0,2
O=C(OCC#CCSc1nnc(-c2cc3ccccc3cc2O)o1)c1ccc(F)cc1,5,-1,.,.,1
CN(CC(=O)NCc1ccccc1Cl)S(=O)(=O)c1ccc2c(c1)n(C)c(=O)c(=O)n2C,1,-1,0,0,5.6*
COC(=O)c1ccc(OC)c(OC)c1Cl,0,-2,1,0,-1
Cc1ccc(NC(=O)Cn2nnc(-c3ccncc3)n2)cc1C,0,0,.,0,-3

# Bioassay records from PubChem.
